Laboratory results: ChEMBL document CHEMBL4513146, “CO-ADD screening of Karazin Kharkiv National University (Ukraine) compounds”
Entries with a potency or affinity are not part of this list.

Assays:
Staphylococcus aureus = details: Concentration 32 ug.mL-1;; ASSAY_TEST Inhibition of Bacterial Growth; detection method Absorption (OD600); MEDIA CAMHB; plate type 384well; NBS; CORNING #3640; time 18 hr
Escherichia coli = details: Concentration 32 ug.mL-1;; ASSAY_TEST Inhibition of Bacterial Growth; detection method Absorption (OD600); MEDIA CAMHB; plate type 384well; NBS; CORNING #3640; time 18 hr

| SMILES | Inhibition (Staphylococcus aureus) [%] | Inhibition (Escherichia coli) [%] |
| --- | --- | --- |
| COC(=O)c1ccc(NC(=O)CSc2nc3ccccc3n3c(C(C)C)nnc23)cc1 | 12.04 | -0.7 |
| Cc1ccc(Oc2nccn3c(=O)n(CC(=O)Nc4ccccc4Br)nc23)cc1 | 10.09 | -0.96 |
| CC(C)c1nnc2c(=O)n(CC(=O)Nc3ccc(F)cc3F)c3ccccc3n12 | 12.23 | 2.42 |
| Cc1cccc(C)c1NC(=O)Cn1nc2c3cc(-c4ccc(Cl)cc4)nn3ccn2c1=O | -1.34 | -1.58 |
| CC(C)c1nnc2c(=O)n(CC(=O)Nc3cccc(Cl)c3)c3ccccc3n12 | 5.77 | -3.24 |
| Cn1c(=O)c2ccc(C(=O)NC3CCCCC3)cc2n2c(=O)n(CC#N)nc12 | 10.61 | 1.2 |
| COc1cccc(-c2nc(CSc3nc4ccccc4n4c(C(C)C)nnc34)c(C)o2)c1OC | 5.27 | -1.56 |
| CCc1ccc(NC(=O)Cn2nc3ccc(SC(C)(C)C)nn3c2=O)cc1 | 4.76 | -1.87 |
| Cc1ccc(-c2ccc3nnc(CCC(=O)NCc4ccc(C(C)C)cc4)n3n2)cc1C | 2.18 | -3.19 |
| COc1ccc(NC(=O)Cn2nc3c(Sc4ccccc4)nccn3c2=O)cc1OC | -8.9 | -5.11 |
| COC(=O)c1ccccc1NC(=O)Cn1nc2c3sc(N4CCCC4)nc3ncn2c1=O | 6.17 | -6.93 |
| COc1cccc(-n2ccn3c(SCC(=O)N4CCN(c5ccccc5F)CC4)nnc3c2=O)c1 | 12.37 | -5.42 |
| CC(C)c1nnc2c(SCC(=O)Nc3ccccc3Br)nc3ccccc3n12 | 6.58 | -0.85 |
| COc1cccc(-n2ccn3c(SCC(=O)c4cc(C)ccc4C)nnc3c2=O)c1 | 11.66 | -1.7 |
| CC(C)(C)Sc1ccc2nn(CC(=O)Nc3ccccc3C(F)(F)F)c(=O)n2n1 | 6.28 | -2.49 |
| CN(C(=O)Cn1nc2nc(Nc3ccc(F)cc3)ccn2c1=O)c1ccccc1 | -13.79 | -1.66 |
| CCC(Sc1nnc2c(=O)n(-c3ccc(F)cc3)ccn12)C(=O)Nc1cc(OC)cc(OC)c1 (stereo unspecified) | 15.63 | -3.99 |
| COc1cccc(-n2ccn3c(SCC(=O)Nc4cccc(F)c4)nnc3c2=O)c1 | -6.79 | -18.41 |
| Cc1cccc(NC(=O)Cn2nc3ccc(-c4ccc(Cl)cc4)nn3c2=O)c1 | 7.34 | -1.37 |
| CCc1ccc(N(Cc2cccc(F)c2)S(=O)(=O)c2cccn3c(C)nnc23)cc1 | 10.02 | -2.48 |
| COc1ccccc1CNC(=O)Cn1nc2c(N3CCC(C)CC3)nccn2c1=O | 13.11 | -0.77 |
| CCOc1ccccc1NC(=O)Cn1c(=O)c2nnc(C(C)C)n2c2ccccc21 | 15.38 | 5 |
| C=Cc1ccc(CN(c2ccc(CC)cc2)S(=O)(=O)c2cccn3c(C)nnc23)cc1 | 9.91 | -2.55 |
| O=C(Cn1nc2c(N3CCSCC3)nc3ccccc3n2c1=O)NCc1ccccc1 | 1.1 | -1.64 |

| SMILES | Inhibition (Staphylococcus aureus) [%] | Inhibition (Escherichia coli) [%] |
| --- | --- | --- |
| CCOc1ccc(N(Cc2ccc(F)cc2)S(=O)(=O)c2ccc3nncn3c2)cc1 | -10.69 | -16.83 |
| Cc1ccc(C)c(CSc2nnc3c(=O)n(-c4ccc(Br)cc4)ccn23)c1 | 3.9 | -0.75 |
| Cc1ccc(C)c(Cn2nc3n(CC(C)C)c(=O)c4sccc4n3c2=O)c1 | 12.61 | 1.72 |
| Cc1ccccc1NC(=O)Cn1nc2c(SC3CCCCC3)nccn2c1=O | 1.84 | -9.01 |
| COc1ccc(NC(=O)Cn2nc3c4cc(-c5ccc(C)cc5)nn4ccn3c2=O)cc1Cl | -6.7 | -3.03 |
| O=C(CSc1nnc2c(=O)n(-c3ccc(Br)cc3)ccn12)c1ccc(F)cc1 | 0.43 | -3.19 |
| COc1ccc(CNC(=O)Cn2nc3c(SC4CCCCC4)nccn3c2=O)cc1 | 8.37 | -2.77 |
| COc1cccc(CN(c2ccc(F)cc2)S(=O)(=O)c2ccc3nnc(C)n3c2)c1 | -1.25 | -6.02 |
| Cc1nnc2ccc(S(=O)(=O)N(Cc3ccc(F)cc3)c3ccc(Cl)cc3)cn12 | 3.43 | -7.02 |
| COc1ccc(NC(=O)C(C)Sc2nnc3c(=O)n(-c4ccccc4)ccn23)cc1 (stereo unspecified) | 4.59 | 4.26 |
| CCCCN(CC)c1ccc2nnc(CCc3nc(-c4ccc(OCc5ccccc5)cc4)no3)n2n1 | 4.18 | -2.08 |
| COc1ccc(-c2cc3c4nnc(SCC(=O)NCc5ccccc5)n4ccn3n2)cc1 | -8.9 | -21.63 |
| Cc1cc(C)cc(NC(=O)Cn2nc3ccc(-c4ccc(C)c(C)c4)nn3c2=O)c1 | 1.36 | -7.85 |
| COc1ccc(NC(=O)Cn2nc3c(N4CCCC4)nccn3c2=O)cc1 | 5.17 | 5.65 |
| CC(C)CCNC(=O)Cn1nc2n(CC(C)C)c(=O)c3sccc3n2c1=O | 4.95 | -1.56 |
| COc1ccccc1CNC(=O)CSc1nnc2c3cc(-c4ccc(C)cc4)nn3ccn12 | -5.58 | -8.49 |
| COc1cccc(NC(=O)Cn2nc3c(Oc4cccc(OC)c4)nccn3c2=O)c1 | -17.16 | 2.27 |
| Cc1cc(C)cc(Nc2nc(C)cc3nn(CC(=O)Nc4ccccc4)c(=O)n23)c1 | 4.32 | -6.45 |
| COc1ccc(CNC(=O)Cn2nc3c(Sc4ccc(C)cc4C)nccn3c2=O)cc1 | 6.57 | -1.79 |
| COc1ccc(-c2cc3c4nnc(SCC(=O)NCc5ccc(Cl)cc5)n4ccn3n2)cc1 | -1.89 | -4.94 |
| COc1cccc(CN(c2cc(C)cc(C)c2)S(=O)(=O)c2cccn3c(C)nnc23)c1 | -0.14 | -8.8 |
| COc1ccc(CCn2c(=O)c3sccc3n3c(=O)n(Cc4c(F)cccc4Cl)nc23)cc1OC | -2.47 | -5.54 |
| O=C(Cn1nc2c(SC3CCCCC3)nccn2c1=O)Nc1cccc(Cl)c1 | -15.22 | -17.9 |
| Cc1cccc(CN(c2ccccc2)S(=O)(=O)c2cccn3c(C)nnc23)c1 | 5.16 | -11.12 |
